Compounds without any hit were thinned out: in the full panel of roughly 83,000, 20% have a hit.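 96-well plates, one dose, 48 hours. Percent growth reported; active if below 10.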 Unmarked numbers belong to inactive results. The source made the active and inactive calls.
Assays:
Test in all cases: NCI-60 one-dose screen, 48 h (100 = growth as untreated, 0 = no growth, -100 = all killed)
Conditions in all cases: 10 µM unless noted
[1] = system: NCI-H23 lung
[2] = system: NCI-H226 lung
[3] = system: NCI-H322M lung
[4] = system: HOP-62 NSCLC
[5] = system: NCI-H460 lung
[6] = system: HOP-92 NSCLC
[7] = system: NCI-H522 lung
[8] = system: 786-0 renal
[9] = system: COLO 205 colon
[10] = system: A549/ATCC NSCLC

| Structure (SMILES) | growth [1] | growth [2] | growth [3] | growth [4] | growth [5] | growth [6] | growth [7] | growth [8] | growth [9] | growth [10] |
| --- | --- | --- | --- | --- | --- | --- | --- | --- | --- | --- |
| COC(=O)C(C)NC1=C(Cl)C(=O)C(NC(C)C(=O)OC)=C(Cl)C1=O (stereo not drawn) | 101% | 100% | 101% | 98.7% | 95.9% | 101% | 78.2% | 105% | 99.5% | – |
| COc1cc(Nc2ccnc3ccc(Br)cc23)cc(OC)c1OC | 53.8% | 78.8% | 63.5% | 23.2% | 7.02% (active) | 49% | -17.8% (active) | – | 39% | 37.5% |
| CCCCCCCCCCCCCCCc1cc(O)ccc1[N+](=O)[O-] | 79.6% | 96.9% | 100% | 96% | 102% | 59.9% | 28% | 97.9% | 96% | – |
| O=C1OC(c2ccc(-c3ccccc3)cc2)=C/C1=C/c1c(Cl)cccc1Cl | 94.7% | 84.1% | 85.7% | 76% | 99.4% | 59% | 89.3% | – | 103% | 11% |
| C=C1NC(=O)C(C(C)CC)NC(=O)C2CSCC(NC(=O)CCC(=O)O)C(=O)NC(Cc3ccccc3)C(=O)NC(C)C(=O)NC(CC(C)CC)C(=O)NC(C(=O)NC(Cc3ccccc3)C(=O)N3CCCC3C(=O)N2)C(C)OC(=O)C(CO)NC(=O)C(C(O)COC)N(C)C(=O)C(C(C)C)NC(=O)C(CC(C)CC)NC1=O (stereo not drawn) | 38.6% [6 µM] | 56.8% [6 µM] | 39.8% [6 µM] | 17.3% [6 µM] | -4.11% [6 µM] (active) | 42% [6 µM] | -19.3% [6 µM] (active) | – | -44.7% [6 µM] (active) | 10.9% [6 µM] |
| CC1CN(CCCOC(=O)Nc2ccc(Cl)cc2)CCN1C(C)(C)C (stereo not drawn) | 101% | 96.4% | 96.5% | 112% | 106% | 133% | 97.5% | 99.3% | 102% | – |
| O=C1c2ccccc2C(=O)c2c1oc1ccc3ccccc3c21 | 33.7% | 85.5% | 83.1% | 108% | 44.9% | 102% | 97.5% | 101% | 107% | – |
| CC(=O)N1N=C(c2ccc(C)cc2)CC1c1cn(-c2ccccc2)nc1-c1cccc(Nc2ccnc3cc(Cl)ccc23)c1 (stereo not drawn) | 79.1% | 111% | 56.9% | -19.7% (active) | 15.8% | 78.7% | 36% | 52.3% | 93.8% | 68.4% |
| COc1ccc(/C=C(/C(=O)N2CCN(c3ccccc3)CC2)c2cc(OC)c(OC)c(OC)c2)cc1O | 31.5% | 28.9% | 42% | 20.6% | 5.38% (active) | 94% | -9.76% (active) | 25.5% | 35.7% | – |
| CC1=C(C(=O)Nc2ccc(F)cc2)C(c2ccc(C)cc2)C2=C(CC(C)(C)CC2=O)N1 (stereo not drawn) | 93.4% | 89.8% | 103% | 91.5% | 90.8% | 68.4% | 91.2% | 97.2% | 105% | 92.4% |
| N[C@@H](CO)C(=O)O | 91% | 97.7% | 103% | 105% | 107% | 89.8% | 107% | 95.1% | 106% | 102% |
| O=C1/C(=C\c2cccn2Cc2ccc(Cl)cc2)c2ccccc2N1c1c(Cl)cccc1Cl | 86.3% | 59.3% | 68.6% | 98.6% | 94% | 74.8% | – | 81.7% | 93.6% | 67.2% |
| Cc1cc(C)cc(CCCCCCCCCCCCCCCCCC(=O)O)c1 | 104% | 111% | 110% | 107% | 113% | 116% | 92% | 99.5% | 113% | – |
| O=C(NCC(c1ccsc1)N1CCCCCC1)c1ccc(C(F)(F)F)cc1 (stereo not drawn) | 93% | 91.9% | 99.9% | 113% | 100% | 99% | – | 96.9% | 102% | 96.5% |
| CN1CCN(Cc2ccc(NC(=O)c3cccc(C#Cc4cnc(N)c5ncccc45)c3F)cc2C(F)(F)F)CC1 | 61.4% | 19.3% | 46.7% | 49.4% | -71.8% (active) | 26.5% | -9.1% (active) | -88.2% (active) | 42.5% | – |
